NadD block: inhibitors of Staphylococcus aureus NadD; inhibition, % at 20 µM; purified NadD enzyme, colorimetric absorbance read-out; AID 602399; hit rate 0.78% among 360,000; in the data active = inhibition above about 26%
Granule exo inh: lytic granule exocytosis inhibition. TALL-104 LAMP-1 surface exposure, flow cytometry; cells stimulated with thapsigargin and PMA. inhibition, % at 10 µM. hit rate 0.66% among 360,000. AID 651702;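 active = inhibition above about 55%, limit read from the data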
GRK2 inh: blocks RNA aptamer binding to human GRK2; AID 488847; P25098; hit rate 0.59% among 330,000; bead flow cytometry, FAM-aptamer displacement from GRK2; inhibition of aptamer binding, % at 10 µM;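 active = inhibition of aptamer binding above 40%, roughly 3 SD of noise, on plates passing a quality check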;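 note: median bead fluorescence of bound FAM aptamer so fluorescent compounds give negative values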
B2AR ag: human beta-2 adrenergic receptor agonism by FAP. Am2.2-beta2AR cells, FAP receptor internalization, flow cytometry. response, % (concentration not given with the values). hit rate 0.43% among 340,000;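 active = response above a set limit, near 3 SD of response in nonfluorescent compounds, cut at about 42% in these data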
Target sequence (P07550 whole entry, looked up): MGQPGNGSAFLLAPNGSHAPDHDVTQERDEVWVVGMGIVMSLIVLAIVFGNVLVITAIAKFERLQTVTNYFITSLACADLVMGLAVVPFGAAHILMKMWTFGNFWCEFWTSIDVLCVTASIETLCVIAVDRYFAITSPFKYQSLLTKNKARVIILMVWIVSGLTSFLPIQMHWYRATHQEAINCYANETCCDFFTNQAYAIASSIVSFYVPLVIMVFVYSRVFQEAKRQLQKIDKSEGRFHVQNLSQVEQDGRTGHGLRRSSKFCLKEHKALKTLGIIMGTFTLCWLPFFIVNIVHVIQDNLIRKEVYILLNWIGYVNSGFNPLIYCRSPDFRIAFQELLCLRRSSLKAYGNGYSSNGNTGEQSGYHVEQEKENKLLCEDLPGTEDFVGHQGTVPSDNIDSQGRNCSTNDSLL
PP1 inh: counter-screen for PP5 inhibitors: inhibitors of human PP1-alpha. P62136. purified PP1alpha, OMFP fluorescence. inhibition, % at 6.7 µM. hit rate 0.9% among 320,000. AID 2235;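 active = inhibition above the mean inhibition of all tested compounds plus 3 SD, computed separately for each screening campaign, cut at about 15% in these data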
NadD inh conf: NadD (S. aureus) inhibition, single concentration confirmation; inhibition, % at 20 µM; AID 624309; purified S. aureus NadD, colorimetric enzyme assay; shares compounds with NadD block; hit rate 13% among 2,000; in the data active = inhibition mostly above about 42%, no sharp cut-off; inactive = mostly below about 42%
Exocytosis CP01: lytic granule exocytosis inhibition | shares compounds with Granule exo inh | TALL-104 cells, LAMP-1 externalization, flow cytometry; stimulated with PMA plus thapsigargin | inhibition, % at 10 µM | hit rate 11% among 1,500; in the data active = inhibition above about 60%
Hits are given with their value; n = inactive; u = inconclusive; x = no result shown; ! = repeats disagree. Shown are actives, neighbours in structure and some others; about 2.9% of the full set was active somewhere.

SMILES	NadD block	Granule exo inh	GRK2 inh	B2AR ag	PP1 inh	NadD inh conf	others
NC(=O)CC(NC(=O)Cc1cccc2ccccc12)c1ccc(NC2CCCC2)c([N+](=O)[O-])c1 (centres undefined)	n	n	x	n	x	x
CC1(C(=O)NS(=O)(=O)C2CC2)CCN(C(=O)COCc2ccccc2)C1 (centres undefined)	n	n	x	x	x	x
CN(C)c1ccc(-c2sc(Nc3ccccc3)n[n+]2-c2ccc(F)cc2)cc1	n	n	n	n	n	x
COc1ccc(C2Nc3ccccc3C(=O)N2Cc2ccco2)cc1CN1C(=O)c2ccccc2C1=O (centres undefined)	38.6!	n	n	n	n	n
COC(=O)C1=C(O)/C(=C/c2cccc(OC)c2O)N=C1C	n	n	n	n	n	x
Cc1nnc(N/N=C/c2ccc(-c3ccc(Br)cc3)o2)n1N	n	n	n	n	n	x
O=[N+]([O-])c1ccc(Cl)cc1N/N=C/c1ccncc1	n	n	n	n	n	x
O=C(NNC(=O)c1ccncc1)Nc1cc(Cl)ccc1Cl	n	n	x	n	x	x
CCc1nnc(NCC(=O)N2CCc3ccccc32)s1	44.8	n	n	n	n	n
O=C(NCC1CCCN(Cc2ccc3c(c2)OCCO3)C1)c1ccc2c(c1)OCO2 (centres undefined)	n	n	n	n	n	x
Cc1cccc(N2CCN(C(=O)c3ccc4c(c3)NC(=O)C(CSCc3cccc(F)c3)N4)CC2C)c1 (centres undefined)	49	n	n	n	n	70
COC(=O)c1ccc(C(C(=O)NC2CCCCC2)N(Cc2ccccc2)C(=O)Cc2cccs2)cc1 (centres undefined)	n	n	n	n	n	x
CC(C)CN(C(=O)COC(=O)c1cccc2ccccc12)c1c(N)n(Cc2ccccc2)c(=O)[nH]c1=O	n	n	n	n	n	x
CC[n+]1c(/C=C/Nc2ccccc2)sc2ccccc21	n	n	n	n	n	x
CCOc1ccccc1-n1c(SC(C)C(=O)NCC2CCCO2)nc2ccccc2c1=O (centres undefined)	n	n	n	n	n	x
O=[N+]([O-])c1cc(S(=O)(=O)Nc2ccc(Cl)cc2)ccc1N/N=C/c1ccncc1	47.0	n	n	n	n	n
C[C@H]1CN([C@@H](C)CO)C(=O)c2cc(C#CCC3CCCC3)cnc2O[C@@H]1CN(C)C(=O)CC1CC1	n	n	x	x	x	x
COc1ccc(C2C=C(C34CC5CC(CC(C5)C3)C4)NC(=S)N2)cc1OC (centres undefined)	29	n	n	n	n	n
O=[N+]([O-])c1ccc(/C=N/Nc2nc(N3CCCCCC3)nc(N3CCCCCC3)n2)o1	65	n	n	n	n	n
Cc1cc(C)nc(NC(=NCCc2c[nH]c3ccccc23)NC(=O)Nc2ccccc2)n1	n	n	n	n	n	x
C=C(C)[C@@H]1CC[C@]2(C(=O)O)CC[C@]3(C)[C@H](CC[C@@H]4[C@@]5(C)CC[C@H](O)C(C)(C)[C@@H]5CC[C@]43C)[C@@H]12	53	n	n	n	n	n
CCOC(=O)CSc1nc2c(sc(=S)n2-c2ccccc2OC)c(=O)n1-c1ccccc1OC	n	u	n	n	n	x
O=C(NC(=S)Nc1nc(-c2cccc([N+](=O)[O-])c2)cs1)c1ccccc1Cl	n	n	n	n	n	x
COc1ccc(Oc2c(OC)cc(NCc3ccc(CN)cc3)c3ncccc23)cc1	70.1	n	x	x	x	65.8
COc1cc(/C=C2\SC(=O)N(c3cccc(Cl)c3)C2=O)cc([N+](=O)[O-])c1O	26.2	n	x	n	x	n
SMILES	NadD block	Granule exo inh	GRK2 inh	B2AR ag	PP1 inh	NadD inh conf	others
Cn1ncc(Br)c1C(=O)N1CCCCCC1	n	n	n	n	n	x
CC(=O)c1c(C)n(-c2ccc(Cl)cc2)c2ccc(O)cc12	n	n	n	n	n	x
O=C(Nc1cccc2nsnc12)c1ccc(-c2cccc(Cl)c2)o1	45.3	91.8	n	n	n	n	Exocytosis CP01=n
COc1ccc2c3c(cccc13)N(C)N=C2C	52.1	n	n	n	16.6	n
CCOC(=O)c1c(-c2ccccc2Cl)csc1NC(=O)CSc1nc(C)cc(=O)[nH]1	28	n	n	n	n	55
O=C(NC1CCCC1)C(c1cccnc1)N(C(=O)c1csnn1)c1ccc(F)cc1 (centres undefined)	n	n	n	n	n	x
COc1cc([N+](=O)[O-])ccc1-c1ccc(/C=N\n2cnnc2)o1	n	n	n	n	x	x
O=[N+]([O-])c1ccc(NN=Cc2ccccc2)nc1	n	n	x	n	x	x
COc1ccccc1-n1cnnc1SCC(=O)N1CCN(S(=O)(=O)c2ccccc2)CC1	n	n	n	n	n	x
O=C(NC(=S)Nn1cnc2c(cnn2-c2ccccc2)c1=O)c1ccc(Oc2ccccc2)cc1	42	n	n	n	n	n
c1ccc(OCCNc2nc(NCC3CC3)nc3cc(-c4ccccc4)sc23)cc1	33	n	x	x	x	n
Cc1cc2cc(C(c3nnnn3Cc3ccco3)N3CCc4ccccc43)c(=O)[nH]c2cc1C (centres undefined)	32.3	n	n	n	n	n
Cc1cc(NC(=O)CSc2cn(CC(=O)N(C(C)C)C(C)C)c3ccccc23)no1	n	n	n	n	n	x
Cc1nn(Cc2c(Cl)cccc2Cl)c(C)c1NC(=O)c1cn(-c2ccccc2)nc1-c1ccccc1	34	n	n	n	n	n
Cn1c(N)c(C(=O)COC(=O)c2ccccc2C(=O)c2ccc(Cl)c([N+](=O)[O-])c2)c(=O)n(C)c1=O	n	n	n	n	x	x
O=C(Nc1nc2ccc(F)cc2s1)C1CCN(S(=O)(=O)c2cc([N+](=O)[O-])ccc2Cl)CC1	35	n	n	n	n	n
O=C(Nc1c(C(=O)c2ccccc2)oc2ccccc12)c1cc(-c2ccccc2O)n[nH]1	34	n	n	n	n	n
NC(=S)NN=C1c2cc(Cl)ccc2-c2c1cc(Cl)cc2[N+](=O)[O-]	35.2	n	x	n	x	n
O=c1[nH]c(C2CCN(S(=O)(=O)c3ccc4c(c3)OCCO4)CC2)nc2c1nnn2Cc1c(F)cccc1Cl	33.4	n	n	n	16.9	n
COc1cccc(/C=N/Nc2nc3ccccc3n3cnnc23)c1	n	n	n	n	n	x
CCC(=O)NC(c1ccc(C)cc1)c1cc(Cl)c2cccnc2c1O (centres undefined)	n	n	n	n	x	x
Oc1c(I)cc(I)c2cccnc12	45.6	73.9	n	n	n	n	Exocytosis CP01=n
CCC(=O)N1CCc2cc(S(=O)(=O)N3CCN(c4cc(Cl)ccc4C)CC3)ccc21	n	n	n	n	n	x
Cc1ccc(-c2cc(C(F)F)n3ncc(C(=O)Nc4ccc(S(=O)(=O)Nc5ccccc5C)cc4)c3n2)cc1	36	n	n	n	n	n
O=C(NC(=S)Nc1nc(-c2cccc([N+](=O)[O-])c2)cs1)c1cc(Cl)ccc1Cl	30.4	n	n	n	n	n
COc1ccc(/C=N\NS(=O)(=O)c2ccc(Br)cc2)cc1COc1ccccc1[N+](=O)[O-]	46	n	n	n	n	n
Cc1nc(SCc2nc3ccc([N+](=O)[O-])cc3[nH]2)c2oc3ccccc3c2n1	33.3	93.3	n	n	x	n	Exocytosis CP01=n
COc1ccc(NC(=O)c2ccc(-c3ccc([N+](=O)[O-])cc3)o2)cc1OC	n	n	n	n	n	x
Cn1c(=O)n(Cc2ccccc2Cl)c(=O)c2c1[nH]c(=S)n2C	39.1	n	n	n	n	n
